High-throughput results as filed in PubChem.
Rows were chosen to be rich in hits. Some 2.4% of all compounds tested hit in one or more screens of this group.
D2 PAM-1 – positive allosteric modulators of human D2 dopamine receptor; P14416; HEK293 T-REx D2, calcium flux, EC20 dopamine potentiation; potentiation, % at 10 µM; hit rate 0.34% among 340,000;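 active means potentiation over 3 SD above the plate norm, cut at about 30% in these data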
Target sequence (P14416 whole entry, looked up): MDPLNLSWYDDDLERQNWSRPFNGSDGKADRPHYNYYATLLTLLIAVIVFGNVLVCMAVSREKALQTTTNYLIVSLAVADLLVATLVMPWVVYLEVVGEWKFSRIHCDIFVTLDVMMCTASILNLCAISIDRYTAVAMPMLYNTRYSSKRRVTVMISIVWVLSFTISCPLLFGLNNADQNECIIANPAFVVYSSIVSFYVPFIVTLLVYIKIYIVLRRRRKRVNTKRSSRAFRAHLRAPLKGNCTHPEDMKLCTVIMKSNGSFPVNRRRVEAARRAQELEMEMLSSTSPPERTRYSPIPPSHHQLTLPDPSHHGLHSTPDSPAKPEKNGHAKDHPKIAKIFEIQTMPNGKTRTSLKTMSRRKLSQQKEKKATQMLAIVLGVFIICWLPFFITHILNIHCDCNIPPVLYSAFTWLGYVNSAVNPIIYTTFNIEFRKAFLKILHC
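Primary screen. Calcium kinetics in induced HEK293 T-REx D2 cells: compound pre-addition 180 s, EC20 dopamine, 180 s more.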
D2 antagonist – D2 dopamine receptor (human) antagonism | inhibition, % at 10 µM | hit rate 2% among 340,000 | HEK293 TREx D2 cells, calcium flux, dopamine EC80 | P14416; in the data active means inhibition above about 30%; inactive means below that, where a call was filed
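Measurement of antagonist activity uses fluorescent calcium dye in inducible HEK293 T-REx D2 cells: 10 s baseline, compound addition with 180 s read, EC80 dopamine addition with a further 180 s read.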
D2 PAM-2 – human D2 receptor positive allosteric modulation | DiscoveRx D2 beta-arrestin cells, luminescence, 90 min; 100% = 57 uM dopamine signal | AID 624464 | potentiation, % (concentration not given with the values) | hit rate 0.23% among 360,000 | P14416; in the data active means potentiation above about 50%; inconclusive means mostly about 30% to 49%
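PathHunter D2 cells, attached overnight at 37 deg C, received compound in DMSO plus dopamine at EC20 (50 nM final) for 90 min at 37 deg C. Beta-arrestin recruitment was read as luminescence after 1 h with detection reagent at ambient temperature.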
D2 ag-1 – activates the human D2 dopamine receptor | P14416 | HEK293 T-REx D2 cells, calcium flux agonist mode | activation, % at 2 µM | hit rate 0.53% among 340,000 | AID 485358;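 active means activation over 3 SD above normal in the single-dose calcium agonist read, cut at about 30% in these data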
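HEK293 Trex D2 cells, tetracycline-induced, o/n 30 C 5% CO2; no-wash Ca dye, RT 30–90 min; 10-cycle baseline, 23 nl cpd added, kinetic Ca read 180 s; agonist hits = positive Ca response.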
D2 ag-2 – activates the human D2 dopamine receptor | P14416 | DiscoveRx PathHunter D2 beta-arrestin, luminescence, 90 min; 100% = 57 uM dopamine signal | activation, % (no concentration beside the values) | hit rate 0.084% among 360,000 | AID 624465; in the data active means activation above about 40%; inconclusive means between about 15% and that limit
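Agonist mode: compounds alone added to overnight-plated D2 PathHunter cells for 90 min at 37 C, with 57 uM final dopamine (EC100) defining full response. Beta-arrestin recruitment detected by chemiluminescent reagent, read after 1 h at ambient temperature.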
Numbers stand for hits.

What do the screens show for `Cc1nn(CC(=O)N2CCN(c3ccccc3)CC2)c(=O)c2cc3cc(F)ccc3n12`?
D2 PAM-1: inactive; D2 ag-1: inactive

What do the screens show for `COc1ccccc1N1CCN(C(=O)c2oc3ccccc3c2NC(=O)C(C)Oc2ccccc2)CC1` (stereo not given)?
D2 PAM-1: inactive; D2 ag-1: inactive

What do the screens show for `CCOC(=O)C1CCCCN1C(=O)c1ccc2nc(Cc3ccc(OC)cc3)oc2c1` (stereo not given)?
D2 PAM-1: 30.7; D2 antagonist: inactive; D2 PAM-2: inactive; D2 ag-1: inactive; D2 ag-2: inconclusive

Results for CCOc1ccc(/C=N/OCC(=O)NCc2ccc3c(c2)OCO3)cc1OC ?
D2 PAM-1: inactive; D2 antagonist: 32; D2 PAM-2: inactive; D2 ag-1: inactive; D2 ag-2: inactive

How did CC(C)C(=O)Nc1nnc(S(=O)(=O)N2CCCCCC2)s1 do in these assays?
D2 PAM-1: inactive; D2 antagonist: inactive; D2 PAM-2: inactive; D2 ag-1: inactive; D2 ag-2: inactive

What do the screens show for `Cc1ccc(SCC(=O)NCc2ccco2)cc1`?
D2 PAM-1: inactive; D2 antagonist: inactive; D2 PAM-2: inactive; D2 ag-1: inactive; D2 ag-2: inactive

How did COCCCNC(=S)NC1CC2CCC(C1)N2Cc1ccccc1 (stereo not given) do in these assays?
D2 PAM-1: inactive; D2 antagonist: inactive; D2 PAM-2: inactive; D2 ag-1: inactive; D2 ag-2: inactive

What do the screens show for `COCC(=O)N[C@@H]1c2ccccc2CC[C@@H]1OCc1ccccc1`?
D2 ag-2: inactive

Results for CCC(=O)N1CCc2cc(Br)cc(S(=O)(=O)N(C)c3ccc(OC)cc3OC)c21 ?
D2 PAM-1: inactive; D2 antagonist: inactive; D2 PAM-2: inactive; D2 ag-1: inactive; D2 ag-2: inactive

What do the screens show for `COc1ccccc1N1CCN(CCCCOc2c(OC)cccc2OC)CC1`?
D2 PAM-1: inactive; D2 antagonist: 78.4; D2 PAM-2: inactive; D2 ag-1: inactive; D2 ag-2: inactive

What do the screens show for `Cc1ccc2c(c1)cc(CN(Cc1ccco1)C(=O)COc1ccccc1)c1nnnn12`?
D2 PAM-1: inactive; D2 antagonist: inactive; D2 PAM-2: inactive; D2 ag-1: inactive; D2 ag-2: inactive

Results for COc1ccccc1C(=O)N1CCN(Cc2nc3cc([N+](=O)[O-])ccc3n2C)CC1 ?
D2 PAM-1: inactive; D2 antagonist: 35.7; D2 PAM-2: inactive; D2 ag-1: inactive; D2 ag-2: inactive

How did COc1ccc(C(O)(CCC(C)C)C(CN2CCOCC2)c2ccc(Cl)cc2)cc1 (stereo not given) do in these assays?
D2 PAM-1: 41.0; D2 antagonist: inactive; D2 PAM-2: inactive; D2 ag-1: inactive; D2 ag-2: inactive

How did COc1ccc(C(=O)N/C(=C/c2ccc(Cl)cc2)C(=O)Nc2ccc(C(=O)O)cc2)cc1 do in these assays?
D2 PAM-1: inactive; D2 antagonist: inactive; D2 PAM-2: inactive; D2 ag-1: inactive; D2 ag-2: inactive

What do the screens show for `CCN(CCCNC(=O)c1cc2c(=O)[nH]c3ccc(C)cc3c2s1)c1ccc(C)cc1`?
D2 PAM-1: inactive; D2 ag-1: inactive

How did Cc1ccnc(NC(=O)c2ccc(S(=O)(=O)N3CCCC3)cc2)c1 do in these assays?
D2 PAM-1: inactive; D2 antagonist: inactive; D2 PAM-2: inactive; D2 ag-1: inactive; D2 ag-2: inactive

Results for O=C(O)/C(=C/c1ccco1)NC(=O)c1ccccc1 ?
D2 PAM-1: inactive; D2 antagonist: 34; D2 PAM-2: inactive; D2 ag-1: inactive; D2 ag-2: inactive

What do the screens show for `CCc1ccccc1NC(=O)C(=O)NCCc1sc(-c2cccc(C)c2)nc1C`?
D2 PAM-1: inactive

Results for COc1ccc(C(=O)O/N=C(\N)Cc2ccc(Cl)cc2)cc1OC ?
D2 PAM-1: inactive; D2 antagonist: inactive; D2 PAM-2: 164; D2 ag-1: inactive; D2 ag-2: inactive

How did Cc1[nH]n(-c2nc(-c3ccc(Cl)cc3)cs2)c(=O)c1N=Nc1ccc(O)cc1 do in these assays?
D2 PAM-1: inactive; D2 antagonist: inactive; D2 PAM-2: inactive; D2 ag-1: inactive; D2 ag-2: inactive

How did CCOc1ccccc1C(=O)NC1CCN(Cc2ccccc2)CC1 do in these assays?
D2 PAM-1: inactive; D2 antagonist: 89; D2 PAM-2: inactive; D2 ag-1: inactive; D2 ag-2: inactive

How did CCCOc1ccc(CNC(=O)C(NS(=O)(=O)c2cccs2)C(C)C)cc1 (stereo not given) do in these assays?
D2 PAM-1: inactive; D2 ag-1: inactive

Results for O=[N+]([O-])c1ccc(/C=N/NS(=O)(=O)c2ccc(Cl)cc2)o1 ?
D2 PAM-1: inactive; D2 antagonist: 45; D2 PAM-2: inactive; D2 ag-1: inactive; D2 ag-2: inactive

Results for O=C(c1ccc2c(c1)OCCO2)C1CCN(C(=O)Nc2ccc(F)cc2)CC1 ?
D2 PAM-1: inactive; D2 antagonist: inactive; D2 PAM-2: inactive; D2 ag-1: inactive; D2 ag-2: inactive

What do the screens show for `COc1ccccc1C(=O)NNC(=O)c1ccc2ccccc2c1`?
D2 PAM-1: inactive; D2 antagonist: inactive; D2 PAM-2: 66.9; D2 ag-1: inactive; D2 ag-2: inactive

What do the screens show for `O=C(CSCc1ccc(Cl)cc1Cl)Nc1ccc(O)cc1C(=O)O`?
D2 PAM-1: inactive; D2 antagonist: inactive; D2 PAM-2: 59; D2 ag-1: inactive; D2 ag-2: inactive

How did COc1ccc(Cl)c(N2CCN(CCCNC(=O)Nc3ccc(C)cc3)CC2)c1 do in these assays?
D2 PAM-1: inactive; D2 antagonist: 36; D2 PAM-2: inactive; D2 ag-1: inactive; D2 ag-2: inactive

How did O=C(COc1cccc2cccnc12)Nc1ccccc1N1CCOCC1 do in these assays?
D2 antagonist: 30.2; D2 PAM-2: inactive; D2 ag-1: inactive; D2 ag-2: inactive

How did Cc1ccc(C2=NN(C(=O)CSc3nnnn3C)C(c3ccco3)C2)cc1 (stereo not given) do in these assays?
D2 PAM-1: inactive; D2 antagonist: 43; D2 PAM-2: inactive; D2 ag-1: inactive; D2 ag-2: inactive

What do the screens show for `Cc1cccc(N=c2c([N+](=O)[O-])nn(-c3ccc(Cl)cc3)n2O)c1`?
D2 PAM-1: inactive; D2 antagonist: inactive; D2 PAM-2: inconclusive; D2 ag-1: inactive; D2 ag-2: inactive

Results for COc1ccc(Cl)cc1NC(=O)CSc1nnc(C2CC2)n1N ?
D2 PAM-1: 31.4; D2 antagonist: inactive; D2 PAM-2: inactive; D2 ag-1: inactive; D2 ag-2: inactive

Results for Cc1ccc(N=c2c([N+](=O)[O-])nn(-c3ccccc3)n2O)c(C)c1 ?
D2 PAM-1: inactive; D2 antagonist: inactive; D2 PAM-2: 55.2; D2 ag-1: inactive; D2 ag-2: inactive

How did CCN1C(=O)c2cccc3c(N)ccc(c23)C1=O do in these assays?
D2 PAM-1: inactive; D2 antagonist: 60.5; D2 PAM-2: inactive; D2 ag-1: 151.2; D2 ag-2: inactive

How did COc1ccc(N2CCN(C(CNC(=O)COc3ccccc3)c3ccco3)CC2)cc1 (stereo not given) do in these assays?
D2 PAM-1: inactive; D2 antagonist: inactive; D2 PAM-2: inactive; D2 ag-1: inactive; D2 ag-2: inactive

What do the screens show for `O=C(Nc1ccc(S(=O)(=O)NC2=NCCCCC2)cc1)c1cccs1`?
D2 PAM-2: inactive; D2 ag-2: inactive

How did Cc1cc(C(=O)CSc2nnc(-c3ccccc3)o2)c(C)n1CC1COc2ccccc2O1 (stereo not given) do in these assays?
D2 PAM-1: inactive; D2 antagonist: inactive; D2 PAM-2: inactive; D2 ag-1: inactive; D2 ag-2: inactive
